# In publication PMC4552634, “A New Set of Chemical Starting Points with Plasmodium falciparum Transmission-Blocking Potential for Antimalarial Drug Discovery” (PLoS ONE, 2015):
# Screen size: about 13,000 compounds; about 3,200 (25%) showed an effect of 50% or more. The list shows a part of the results.
# System: P. falciparum stage V gametocytes
# Set-up: BacTiter-Glo ATP luminescence viability of purified stage V gametocytes in 384-well plates, per cent inhibition versus DMSO
# Conditions: 48 h, 5 µM; inhibitor
row,Structure (SMILES),% Inhibition [%]
1,CCCCCCCN1CCC(NC(=O)Nc2ccnc3ccc(OC)cc23)C(CO)C1.O=C(O)C(=O)O (stereo not drawn) [TCMDC-139969],-36.82
2,C(=C(c1cccs1)c1cccs1)c1ccc(CNC2CCN(Cc3ccccc3)CC2)cc1 [TCMDC-138647],92.91
3,O=C(Cc1cccc2ccccc12)N1CCc2cc3nccc(N4CCN5CCC[C@H]5C4)c3cc21 [TCMDC-140040],-3.161
4,O=C(Nc1ccccc1Br)N[C@@H]1CCN(c2ccnc3ccccc23)C1 [TCMDC-141572],52.9
5,O=C(Nc1cccc(C(F)(F)F)c1)N1CCOC(CCN2CCC3(CCc4ccccc43)CC2)(c2ccc(Cl)c(Cl)c2)C1 (stereo not drawn) [TCMDC-135340],-5.677
6,N#Cc1ccc2c(c1)CN(C1CCC(NC(=O)C3=Cc4cc(Cl)ccc4OC3)CC1)CCC2 (stereo not drawn) [TCMDC-133501],-19.21
7,Cc1sc2nc(CSc3ccccc3)nc(N3CCN(CC(=O)N4CCCC4)CC3)c2c1C [TCMDC-125052],-14.62
8,CCOc1cc(C=NNc2nc(C)cc(-n3nc(C)cc3C)n2)ccc1O [TCMDC-124094],92.61
9,O=C(NCCCCN1CCN(c2cccc3c2CCCC3)CC1)c1ccc(NC(=O)c2ccc(Cl)cc2)cc1 [TCMDC-138513],-3.326
10,Cc1cc(N[C@@H](Cc2ccccc2)C(=O)NC2CCCC2)nc(NCCc2ccc(F)cc2)n1 [TCMDC-134784],110
11,COc1ccc(-c2ccc(NC(=O)c3ccc(C#N)cc3)cc2)cc1CN1CCCC1 [TCMDC-132519],46.41
12,OC(CNc1ccnc(Nc2ccc(Cl)cc2)n1)c1cccc(C(F)(F)F)c1 (stereo not drawn) [TCMDC-136587],30.58
13,c1cc(CNCCc2ccncc2)cc(-c2cccc(-c3nc4ccccc4[nH]3)c2)c1 [TCMDC-132858],84.49
14,NC(=O)NC(=O)C=Cc1ccco1 [TCMDC-131644],-0.9845
15,N#Cc1ccc(/C=C/C(=O)NCCCCCN2CCCN(C(=O)Nc3ccc(Cl)c(C(F)(F)F)c3)CC2)cc1 [TCMDC-136110],28.79
16,COC(=O)C(=O)c1c(-c2ccccc2)c(-c2ccc(OC)c(OC)c2)c2c3cc(OC)c(OC)cc3ccn12 [TCMDC-125088],26.26
17,COc1ccc2c(c1)[nH]c1c(C=Cc3ccccc3)nccc12 [TCMDC-125877],-0.575
18,Cc1ccc2[nH]ncc2c1N(CC1CCCCC1)c1ccnc(Nc2ccc(OCC(O)CN3CC=CCC3)cc2)n1 (stereo not drawn) [TCMDC-138794],108.6
19,CCC(C)(C)C1CCc2[nH]c3ccccc3c(=O)c2C1 (stereo not drawn) [TCMDC-125226],30.2
20,Cc1[nH]c2c(C)cccc2c1C1CCN(CCC2CCN(C(=O)/C=C/c3ccc(Cl)c(Cl)c3)CC2)CC1 [TCMDC-139803],38.01
21,O=c1cc(NCCCNCc2scc(I)c2I)[nH]c2ccccc12 [TCMDC-140908],-12.68

row,Structure (SMILES),% Inhibition [%]
1,CC(=O)Nc1ccc(C#Cc2ccc(-c3c(C)[nH]c(C)c(Cl)c3=O)cc2)cc1 [TCMDC-135653],34.03
2,Cc1cccc2nc(C(=O)Nc3nc(CN4CCC(C)CC4)cs3)cn12 [TCMDC-125340],11.88
3,COC(=O)c1cccc(NC(=O)NC2CCN(c3ccnc(Nc4ccc(OC)cc4)n3)C2)c1 (stereo not drawn) [TCMDC-133618],-6.04
4,Cc1ccc(-c2cnc3[nH]cc(-c4ccc(C(=O)O)c(C)c4)c3c2)cc1C.O=C(O)C(F)(F)F [TCMDC-136381],18.23
5,O=S(=O)(c1c(Cl)cc(Cl)cc1Cl)N1CCCCC(c2ccc(Cl)cc2)=N1 [TCMDC-134526],-3.325
6,CCCN1CCN(c2ccccc2NS(=O)(=O)c2ccc(C(=O)Nc3ccc(Cl)cc3)cc2)CC1 [TCMDC-136350],1.888
7,NC(=O)c1ccc(C(=O)Nc2cccc(-c3ccc(-c4nc5ccc(C(F)(F)F)cc5[nH]4)cc3)c2)cc1 [TCMDC-132193],-16.46
8,CCCCCN(C(=O)Nc1cc(C(F)(F)F)cc(C(F)(F)F)c1)C(C)c1nc2ccccc2c(=O)n1CC (stereo not drawn) [TCMDC-124043],-29.97
9,CN(C)c1ccc(-c2csc(C(=O)NCC3CCN(CC4CCCCC4)C3)c2)cc1.O=C(O)C(F)(F)F (stereo not drawn) [TCMDC-134424],97.4
10,Cc1cccc(CN2CCC(CNC(=O)c3cc4c(-c5ccccc5F)nn(C)c4s3)CC2)c1 [TCMDC-124566],59.21
11,Nc1nonc1-c1nc2c(-c3cccc(Cl)c3)nccc2n1CCCNC(=O)Cc1ccc(Cl)cc1 [TCMDC-135207],32.87
12,COc1ccc(-c2ccc3c(-c4ccc(F)cc4)cnc(N)c3c2)cn1 [TCMDC-134503],16.03
13,Cc1cccc2[nH]c(-c3ccc(-c4cccc(NC(=O)Nc5cccc(C#N)c5)c4)cc3)nc12 [TCMDC-133198],83.69
14,CCCc1cc(Cc2cnc(N)nc2N)cc(CCC)c1OCCCCC(=O)O [TCMDC-137293],-0.4294
15,CN1CCC(C(=O)Nc2cccc(-c3ccc(-c4nc5ccccc5[nH]4)cc3)c2)CC1 [TCMDC-132186],-0.3438
16,CCc1nc(N)nc(N)c1-c1ccc(F)c(F)c1 [TCMDC-137370],12.31
17,CC(C)(C)c1ccc(-c2nc3c(ccc4nc(N)nc(N)c43)[nH]2)cc1 [TCMDC-137984],112.2
18,CC(C)(C)C(=O)Nc1ccc(N2CCN(C(c3ccccc3)c3ccccc3)CC2)c(Cl)c1 [TCMDC-133713],36.59
19,CCOc1cc(C(=O)N[C@@H](Cc2ccccc2)[C@H](O)CNCc2cc(OC)cc(OC)c2)cc(N2CCCS2(=O)=O)c1 [TCMDC-134573],6.074
20,Nc1ccc(Oc2ccc(Cc3cnc(N)nc3N)cc2)cc1 [TCMDC-137904],-3.731
21,COc1cccc(NC(=O)NCCNc2ccnc(Nc3ccc(F)cc3)n2)c1 [TCMDC-133639],-6.43

row,Structure (SMILES),% Inhibition [%]
1,c1cc(CN2CCc3ccccc3CC2)cc(-c2c[nH]c3nc(NC4CCCC4)ncc23)c1 [TCMDC-133774],-80.37
2,O=C(NCCCN1CCC(N2CCCCC2)CC1)c1ccc2nc(N3CCCCC3)sc2c1 [TCMDC-124404],56.64
3,Cc1cc(NN=Cc2ccccc2F)c2ccccc2n1 [TCMDC-123982],-9.703
4,CNCCCn1c(N(C)C)nc2cc(-n3cnc4cc(-c5ccc(Cl)cc5)sc4c3=O)ccc21 [TCMDC-138914],43.83
5,Cc1ccc(C(=O)NCC2CCN(c3ccc(C(F)(F)F)cc3NC(=O)c3ccco3)CC2)cn1 [TCMDC-134179],52.48
6,CCOC(=O)NCC(=O)Nc1cccc(-c2cccc(-c3nc4c(C)cccc4[nH]3)c2)c1 [TCMDC-137048],-2.875
7,O=[N+]([O-])c1ccc(Oc2c(Cl)cc(S(=O)(=O)N3CCC(CN4CCC(c5c[nH]c6ccccc56)CC4)CC3)cc2Cl)c(Cl)c1 [TCMDC-140169],-22.29
8,O=C(Nc1ccc(-c2nc3ccccc3[nH]2)cc1)c1ccc(N2CCCC2)c([N+](=O)[O-])c1 [TCMDC-124370],0.2157
9,Cc1cccc2[nH]c(-c3cccc(-c4cccc(CN5CCCC5CN)c4)c3)nc12 (stereo not drawn) [TCMDC-132989],49.36
10,Cn1cc(CN2CCC(CCOC(c3ccccc3)c3ccccc3)CC2)cn1 [TCMDC-136046],75.05
11,CCc1nc(N)nc(N)c1-c1ccc(C(C)(C)C)cc1 [TCMDC-137367],5.64
12,O=c1cc(NCCCNCc2ccc(Cl)c(Cl)c2)[nH]c2cc(Cl)ccc12 [TCMDC-139401],50.55
13,OC1(c2ccccc2)CCN(Cc2cccc(-c3c[nH]c4nc(NC5CCCC5)ncc34)c2)C1 (stereo not drawn) [TCMDC-133775],-50.17
14,CCCCCCOc1ccc(C(N)=NCc2ccccc2)c2c1CCCC2 [TCMDC-131554],15.01
15,Cc1ccc(S(=O)(=O)N2CCN(C(=O)c3cc(-c4ccccc4)n[nH]3)CC2)cc1 [TCMDC-124401],-51.82
16,O=C(/C=C/c1ccc(Cl)c(Cl)c1)NCCCCCCN1CCCN(C(=O)Nc2cc(Cl)cc(Cl)c2)CC1 [TCMDC-135936],-15.47
17,c1ccc2[nH]c(-c3ccc(-c4ccc(CN5CCCCC5)cc4)s3)nc2c1 [TCMDC-136768],35.93
18,O=C(NCc1ccccc1)c1ccc(C(=O)NCC2CNCCO2)cc1 (stereo not drawn) [TCMDC-136507],8.876
19,CC1CN(c2ccc(C(=O)NCC3CC3)cc2NC(=O)OCc2ccccc2)CC(C)O1 (stereo not drawn) [TCMDC-134641],11.9
20,C=C[C@H]1CN(CCCCCCC)CC[C@H]1C[C@@H](Cc1ccnc2ccc(OC)cc12)OC(=O)[C@](OC)(c1ccccc1)C(F)(F)F [TCMDC-139560],78.38
21,COc1ccc(CN(C)CCCOc2ccc(NC(=O)c3cccc4c(=O)c5cccc(F)c5[nH]c34)cc2)cc1OC [TCMDC-131846],60.98
